In article PMC7862700, “An all-to-all approach to the identification of sequence-specific readers for epigenetic DNA modifications on cytosine”:

Tests used:
Assay in all cases: DAPPL (digital affinity profiling via proximity ligation, sequencing); 10 mM Tris-HCl pH 7.5, 50 mM NaCl, 1 mM DTT, 4% glycerol, room temperature, 30 min; GST-TFs on glutathione beads, 16-mer random dsDNA library, 0.1% formaldehyde crosslink after washing; high values mean tight binding
Conditions in all cases: protein: recombinant; tags: N-terminal GST; dsDNA, one strand shown
FLI1 = target: T1, FLI1 (Homo sapiens, UniProt Q01543 1-452)
T1 sequence: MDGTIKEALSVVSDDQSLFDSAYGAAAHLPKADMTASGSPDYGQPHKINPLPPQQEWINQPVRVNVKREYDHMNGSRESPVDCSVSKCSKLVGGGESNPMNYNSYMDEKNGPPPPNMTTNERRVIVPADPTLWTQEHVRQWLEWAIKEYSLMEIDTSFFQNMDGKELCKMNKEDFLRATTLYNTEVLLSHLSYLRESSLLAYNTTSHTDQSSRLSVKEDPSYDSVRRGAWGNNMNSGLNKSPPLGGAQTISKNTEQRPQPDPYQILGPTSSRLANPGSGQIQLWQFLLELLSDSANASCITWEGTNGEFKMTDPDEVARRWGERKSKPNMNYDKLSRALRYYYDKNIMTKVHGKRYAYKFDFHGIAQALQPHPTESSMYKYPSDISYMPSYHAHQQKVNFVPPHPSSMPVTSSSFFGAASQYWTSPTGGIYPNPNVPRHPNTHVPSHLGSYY
Procedure, shortened: (§1)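 Beads coated with glutathione captured GST-fused human transcription factors that had been expressed in yeast, and the factors were then given DNA barcodes and pooled with a tag-only sample. The pools were incubated with 200 nmole of a random double-stranded 16-mer DNA library in Tris/NaCl/DTT/glycerol buffer for 30 min at room temperature, washed, crosslinked with 0.1% formaldehyde and proximity-ligated with BsaI/T4 ligase at 37 °C for 1 h. PCR amplification and Illumina NextSeq500 sequencing came last. Binding signal is each hexamer's read frequency for a factor divided by its frequency for the tag-only sample.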

ELK1 = target: T2, ELK1 (Homo sapiens, UniProt P19419 1-428)
T2 sequence: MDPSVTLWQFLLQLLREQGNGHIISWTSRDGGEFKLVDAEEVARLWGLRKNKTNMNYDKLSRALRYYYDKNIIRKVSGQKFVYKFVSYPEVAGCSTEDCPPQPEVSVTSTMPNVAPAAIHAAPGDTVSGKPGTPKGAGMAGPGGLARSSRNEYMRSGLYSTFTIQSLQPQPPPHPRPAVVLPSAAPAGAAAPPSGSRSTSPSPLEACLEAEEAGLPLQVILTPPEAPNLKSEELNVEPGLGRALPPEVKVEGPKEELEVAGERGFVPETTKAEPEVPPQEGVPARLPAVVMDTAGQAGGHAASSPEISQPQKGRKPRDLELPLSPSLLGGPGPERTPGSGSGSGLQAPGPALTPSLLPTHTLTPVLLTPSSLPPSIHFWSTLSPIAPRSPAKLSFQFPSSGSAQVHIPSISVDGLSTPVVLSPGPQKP
Procedure, shortened: as §1

GABPA = target: T3, GABPA (Homo sapiens, UniProt Q06546 1-454)
T3 sequence: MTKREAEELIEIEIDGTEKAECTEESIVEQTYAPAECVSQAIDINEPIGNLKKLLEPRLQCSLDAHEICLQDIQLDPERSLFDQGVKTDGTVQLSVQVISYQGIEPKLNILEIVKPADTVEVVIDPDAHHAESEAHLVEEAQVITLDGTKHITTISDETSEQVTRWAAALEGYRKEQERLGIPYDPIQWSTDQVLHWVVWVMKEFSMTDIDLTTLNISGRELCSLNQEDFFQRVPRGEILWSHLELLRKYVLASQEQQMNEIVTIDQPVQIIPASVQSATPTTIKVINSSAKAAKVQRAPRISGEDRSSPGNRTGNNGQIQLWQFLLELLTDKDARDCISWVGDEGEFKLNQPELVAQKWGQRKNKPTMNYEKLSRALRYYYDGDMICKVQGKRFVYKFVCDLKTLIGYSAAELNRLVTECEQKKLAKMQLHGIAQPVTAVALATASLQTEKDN
Procedure, shortened: as §1

ERG = target: T4, ERG (Homo sapiens, UniProt P11308 1-479)
T4 sequence: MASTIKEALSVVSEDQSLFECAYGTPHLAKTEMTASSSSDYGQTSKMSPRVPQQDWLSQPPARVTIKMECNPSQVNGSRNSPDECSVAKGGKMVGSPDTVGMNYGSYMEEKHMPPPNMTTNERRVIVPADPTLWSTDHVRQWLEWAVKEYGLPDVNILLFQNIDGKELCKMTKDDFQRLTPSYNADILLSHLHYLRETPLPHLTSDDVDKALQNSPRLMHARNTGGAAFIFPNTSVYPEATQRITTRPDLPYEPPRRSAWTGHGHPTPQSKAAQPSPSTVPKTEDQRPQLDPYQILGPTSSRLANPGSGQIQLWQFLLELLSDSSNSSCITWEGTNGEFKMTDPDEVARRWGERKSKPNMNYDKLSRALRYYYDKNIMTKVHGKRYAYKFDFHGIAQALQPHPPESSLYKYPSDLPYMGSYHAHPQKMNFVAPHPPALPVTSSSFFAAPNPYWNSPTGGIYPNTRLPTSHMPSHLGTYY
Procedure, shortened: as §1

ELF1 = ELF1 (Homo sapiens, UniProt P32519 1-619)
Procedure, shortened: as §1

EHF = target: T5, EHF (Homo sapiens, UniProt Q9NZC4 1-300)
T5 sequence: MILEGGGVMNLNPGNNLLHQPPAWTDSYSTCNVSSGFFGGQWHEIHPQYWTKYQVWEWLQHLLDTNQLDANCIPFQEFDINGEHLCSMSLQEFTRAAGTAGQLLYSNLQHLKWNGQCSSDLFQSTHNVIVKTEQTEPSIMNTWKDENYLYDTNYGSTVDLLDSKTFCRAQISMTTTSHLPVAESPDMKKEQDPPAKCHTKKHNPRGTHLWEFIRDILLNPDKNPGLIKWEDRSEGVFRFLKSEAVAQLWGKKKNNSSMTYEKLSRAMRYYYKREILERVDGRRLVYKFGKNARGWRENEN
Procedure, shortened: as §1

SPI1 = SPI1 (Homo sapiens, UniProt P17947 1-270)
Procedure, shortened: as §1

SPIB = SPIB (Homo sapiens, UniProt Q01892 1-262)
Procedure, shortened: as §1

ELK3 = target: T6, ELK3 (Homo sapiens, UniProt P41970 1-407)
T6 sequence: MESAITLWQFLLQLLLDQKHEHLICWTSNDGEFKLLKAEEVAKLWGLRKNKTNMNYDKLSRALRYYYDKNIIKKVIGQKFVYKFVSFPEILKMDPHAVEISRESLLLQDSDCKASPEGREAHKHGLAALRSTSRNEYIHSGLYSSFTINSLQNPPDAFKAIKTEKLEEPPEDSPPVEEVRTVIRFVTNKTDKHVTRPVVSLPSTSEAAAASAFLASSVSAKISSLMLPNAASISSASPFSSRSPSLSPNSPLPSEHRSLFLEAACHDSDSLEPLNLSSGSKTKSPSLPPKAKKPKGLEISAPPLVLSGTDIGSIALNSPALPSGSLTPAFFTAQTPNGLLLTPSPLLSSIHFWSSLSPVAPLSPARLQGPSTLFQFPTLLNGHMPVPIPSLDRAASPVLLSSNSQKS
Procedure, shortened: as §1

Chain of ELF1 (P32519 whole entry): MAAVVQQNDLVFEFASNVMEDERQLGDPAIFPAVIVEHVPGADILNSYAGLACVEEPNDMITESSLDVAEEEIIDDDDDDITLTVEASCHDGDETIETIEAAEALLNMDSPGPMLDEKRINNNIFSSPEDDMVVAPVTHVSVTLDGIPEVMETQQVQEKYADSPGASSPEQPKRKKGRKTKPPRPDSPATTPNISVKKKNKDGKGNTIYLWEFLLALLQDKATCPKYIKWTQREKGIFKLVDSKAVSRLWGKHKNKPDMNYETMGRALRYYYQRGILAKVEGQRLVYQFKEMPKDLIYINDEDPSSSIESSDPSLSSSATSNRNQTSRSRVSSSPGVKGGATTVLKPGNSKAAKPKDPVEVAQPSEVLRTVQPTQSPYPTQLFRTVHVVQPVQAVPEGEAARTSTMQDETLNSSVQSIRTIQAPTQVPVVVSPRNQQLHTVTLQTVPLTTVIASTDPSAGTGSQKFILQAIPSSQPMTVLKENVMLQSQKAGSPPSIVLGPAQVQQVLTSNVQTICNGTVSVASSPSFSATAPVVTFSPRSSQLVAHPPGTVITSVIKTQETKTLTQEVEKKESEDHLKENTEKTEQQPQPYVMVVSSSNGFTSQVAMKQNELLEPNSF
Chain of SPIB (Q01892 whole entry): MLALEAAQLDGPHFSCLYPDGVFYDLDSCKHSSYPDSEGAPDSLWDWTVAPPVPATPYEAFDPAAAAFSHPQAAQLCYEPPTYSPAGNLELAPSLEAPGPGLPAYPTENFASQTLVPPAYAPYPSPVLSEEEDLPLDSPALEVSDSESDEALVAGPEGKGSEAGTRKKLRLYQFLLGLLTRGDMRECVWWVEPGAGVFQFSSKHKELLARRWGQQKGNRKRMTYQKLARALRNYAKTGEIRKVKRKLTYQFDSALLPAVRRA

Row | Sequence | binding signal (FLI1) | binding signal (ELK1) | binding signal (GABPA) | binding signal (ERG) | binding signal (ELF1) | binding signal (EHF) | binding signal (SPI1) | binding signal (SPIB) | binding signal (ELK3)
1 | ACAACT | 1.36 fold enrichment (6-mer frequency, TF over GST control) | 1.4 fold enrichment (6-mer frequency, TF over GST control) | 1.4 fold enrichment (6-mer frequency, TF over GST control) | 1.41 fold enrichment (6-mer frequency, TF over GST control) | 1.46 fold enrichment (6-mer frequency, TF over GST control) | 1.2 fold enrichment (6-mer frequency, TF over GST control) | 1.41 fold enrichment (6-mer frequency, TF over GST control) | 1.35 fold enrichment (6-mer frequency, TF over GST control) | 1.5 fold enrichment (6-mer frequency, TF over GST control)
2 | TTTAAT | 1.4 fold enrichment (6-mer frequency, TF over GST control) | 1.28 fold enrichment (6-mer frequency, TF over GST control) | 1.29 fold enrichment (6-mer frequency, TF over GST control) | 1.27 fold enrichment (6-mer frequency, TF over GST control) | 1.29 fold enrichment (6-mer frequency, TF over GST control) | 1.35 fold enrichment (6-mer frequency, TF over GST control) | 1.23 fold enrichment (6-mer frequency, TF over GST control) | 1.35 fold enrichment (6-mer frequency, TF over GST control) | 1.36 fold enrichment (6-mer frequency, TF over GST control)
3 | CCCTTT | 1.47 fold enrichment (6-mer frequency, TF over GST control) | 1.36 fold enrichment (6-mer frequency, TF over GST control) | 1.51 fold enrichment (6-mer frequency, TF over GST control) | 1.45 fold enrichment (6-mer frequency, TF over GST control) | 1.36 fold enrichment (6-mer frequency, TF over GST control) | 1.35 fold enrichment (6-mer frequency, TF over GST control) | 1.96 fold enrichment (6-mer frequency, TF over GST control) | 1.49 fold enrichment (6-mer frequency, TF over GST control) | 1.43 fold enrichment (6-mer frequency, TF over GST control)
4 | CTCAGT | 1.16 fold enrichment (6-mer frequency, TF over GST control) | 1.21 fold enrichment (6-mer frequency, TF over GST control) | 1.2 fold enrichment (6-mer frequency, TF over GST control) | 1.13 fold enrichment (6-mer frequency, TF over GST control) | 1.22 fold enrichment (6-mer frequency, TF over GST control) | 1.06 fold enrichment (6-mer frequency, TF over GST control) | 1.18 fold enrichment (6-mer frequency, TF over GST control) | 1.14 fold enrichment (6-mer frequency, TF over GST control) | 1.24 fold enrichment (6-mer frequency, TF over GST control)
